Test results from PubChem BioAssay (NCI).
About 83,000 compounds went through this panel and 20% of them were active in at least one assay; those are over-represented in the sample as a whole.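 Percent growth is the endpoint: 0 to 100 indicates growth inhibition (40 means 60% inhibition), 0 means no net growth, and negative values indicate cell death.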 Values without a mark were called inactive. Activity calls are given as the source filed them. Rule for the calls: active = growth percent below 10; inactive = the rest.

What follows are compounds tested on MOLT-4 leukemia (assay: NCI-60 one-dose screen, 48 h (100 = growth as untreated, 0 = no growth, -100 = all killed)). Details: 10 µM unless noted.

Structure (SMILES)	growth
COc1ccc(C=Nc2c(C(=O)Nc3cccc(Cl)c3C)sc3nc(C)c(C(=O)/C=C/c4ccc(OC)cc4)cc23)cc1	52.2%
CCOC(=O)CNC1=C(Cl)C(=O)N(Cc2ccc(Cl)cc2)C1=O	98.2%
COc1ccc(/C=C(\C(=O)NCc2cccnc2)S(=O)(=O)c2ccccc2)cc1OC	39.3%
COc1cc2c(c(OC)c1OC)CCC(c1cccc(C(=O)Nc3ccc(Br)cc3)c1)O2 (stereo not given)	25.1%
Nc1cc(-c2ccc(Cl)cc2)nn1-c1nnc(/C=C/c2ccco2)c(=O)[nH]1	44.4%
N#C/C(=C\c1ccc(-c2cccc(Cl)c2)o1)C(=O)Nc1ncc(Cc2ccc(Cl)cc2)s1	87.1%
CCOC(=O)c1c(C)nc2c(c1N)C(=O)C(=O)N2Cc1ccc(OC)cc1	101%
c1csc(-c2cn3nc(-c4c[nH]c5ccccc45)sc3n2)c1	27.2%
FC(F)(F)c1[nH]ncc1-c1nc2ccc3[nH]ncc3c2c2c1CCCC2	-30% (active)
COc1cc(-c2nccc3[nH]c(-c4cccc5[nH]ccc45)nc23)cc(OC)c1OC	19.9%
COc1ccc2[nH]cc(-c3nonc3-c3c[nH]c4ccc(Br)cc34)c2c1	28.3%
CC(=O)c1c(Nc2cccc(F)c2)[nH]c2c(Cl)cc(Cl)c(Cl)c2c1=O	4.94% (active)
CCOC(=O)NC(=S)n1oc(=O)c2ccccc21	95.9%
O=S(Nc1ccccc1)c1ccc(Cl)cc1 (stereo not given)	85.7%
Nc1c(Br)cc2c(c1Br)Cc1cc([N+](=O)[O-])ccc1-2	83.4%
CCCN(CCSSCCNc1nc(N(C)O)nc(N(C)O)n1)c1nc(N(C)O)nc(N(C)O)n1	47.3%
COC(=O)c1sccc1-c1cc(O)c(C(=O)Nc2ccccc2)s1	96.9%
N#Cc1c(-c2ccc(Cl)cc2)nc(NN=Cc2ccc[nH]2)nc1N1CCOCC1	17.4%
Clc1ccc(-c2nc(C(Cl)Cl)nc3cc(-c4ccccc4)nn23)cc1	31.7%
C/C(=N\Nc1ccccc1)c1ccc(NC2=CC(=O)c3ccccc3C2=O)cc1	63%

Structure (SMILES)	growth
COc1ccc(/C=C(/C(=O)N2CCNCC2)c2cc(OC)c(OC)c(OC)c2)cc1O	25.5%
CCN(CC)CCCC(Cc1ccccc1)Nc1c2ccc(Cl)cc2nc2ccc(OC)cc12 (stereo not given)	4.64% (active)
Fc1ccc2[nH]cc(-c3nc(-c4c[nH]c5c(Cl)nccc45)cs3)c2c1	38.2%
Fc1ccc(/C=C/[C@@H]2C[C@@H](F)CCO2)cc1	70.1%
Cc1ccccc1N1CCN(C(=S)c2ccccc2)CC1	106%
N#Cc1ccc(/C=C/c2cn(-c3ccccc3)nc2-c2cccc([N+](=O)[O-])c2)cc1	97.6%
Cc1[nH]c(C(=O)Nc2ccccc2OC2CCN(CCN3CCOCC3)CC2)c(Cl)c1Cl	72.6%
COc1ccc(C(O)c2cc3c(N)c(C(=O)Nc4cccc5ccccc45)sc3nc2C)cc1 (stereo not given)	10.9%
Cc1ccc(C(=O)c2ccc(CC(=O)N/N=C/c3cccc(O)c3O)n2C)cc1	11.2%
CCC(C)(C)c1ccc(Nc2ccc(Nc3ccc(C(C)(C)CC)cc3)cc2)cc1	76%
O=C(Nc1ccc(Nc2ccncc2)cc1)c1ccc(Nc2ccnc3ccc([N+](=O)[O-])cc23)cc1	40.7%
CCCCNC(=O)c1ccc2c(c1)nc(-c1ccccc1)n2C1CCCCC1	94.6%
Cc1ccc(NC(=O)c2cc3ccccc3cc2O)c(C)c1	104%
CCOC(=O)C(CCN(C)C)c1ccccc1 (stereo not given)	116%
CC(O)Cc1c[nH]c(=O)[nH]c1=O (stereo not given)	101%
COCCn1cc(-c2nc(-c3c[nH]c4ncccc34)cs2)c2ccccc21	48.7%
CC1SC(c2ccccc2O)N(NC(=O)CCC(=O)c2nc3ncccc3[nH]2)C1=O (stereo not given)	123%
COC12C=C/C(=C(/C(=O)OCCSc3ccnn3C)C(=O)CCCCCCCCC3(OC)C=C/C(=C(/C(=O)OCCSc4ccnn4C)C(=O)CCCCCCCC1)O3)O2	-0.956% (active)
COC1C(O)CC(OC2CC(OC3CC(O[C@@H]4C(=O)c5c(cc6cc(OC7CC(OC8CC(O)C(O)C(C)O8)C(O)C(C)O7)c(C)c(O)c6c5O)CC4[C@H](OC)[C@@H](O)C(C)=O)OC(C)C3O)OC(C)C2O)OC1C (stereo not given in full)	-2.23% (active)
CNC(=O)c1cc(Oc2ccc3c(c2)sc2nc(-c4ccc(NC(=O)[C@@H](NC(=O)OC)C(C)C)cc4)cn23)ccn1	23.8%
